High-throughput results (PubChem BioAssay)
D1 ag: agonists of human D1 dopamine receptor. P21728. HEK293 T-REx D1 cells, calcium flux, agonist mode. activation, % at 2 µM. 360,000 compounds, 1% hits. AID 504660; in the data active means activation above about 30%; further: 0% is about no effect
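Tetracycline-induced HEK293 TREx D1 cells, force-coupled to calcium signalling, were dye-loaded with a no-wash calcium kit. Compound was pin-added after a 10 s baseline. Fluorescence was read kinetically at 1 cycle/s for 180 s, with calcium rises flagged as agonism.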
D3 antag: blocks the human D3 dopamine receptor; P35462; D3R cells, DiscoveRx beta-arrestin luminescence, antagonist mode; active compounds read low; max response, negative = inhibition, %; 360,000 compounds, 2.5% hits; AID 652054; in the data active means max response below about -50%; further: on the % scale 0 is the no-effect control and ±100 the full control effect
Target sequence (P35462 whole entry, looked up): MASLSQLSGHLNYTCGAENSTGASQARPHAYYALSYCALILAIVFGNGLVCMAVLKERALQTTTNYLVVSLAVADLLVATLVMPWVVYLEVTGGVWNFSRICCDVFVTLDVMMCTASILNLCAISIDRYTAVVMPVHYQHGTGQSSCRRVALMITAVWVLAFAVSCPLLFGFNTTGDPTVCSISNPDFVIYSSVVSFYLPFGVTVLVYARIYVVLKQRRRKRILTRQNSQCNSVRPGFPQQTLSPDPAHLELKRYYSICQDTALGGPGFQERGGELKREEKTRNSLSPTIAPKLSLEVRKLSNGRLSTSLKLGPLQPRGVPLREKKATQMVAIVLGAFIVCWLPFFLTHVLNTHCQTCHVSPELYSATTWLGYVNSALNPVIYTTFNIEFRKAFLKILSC
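Cells plated overnight at 1500 cells/well, then exposed to library compounds with dopamine controls for 90 minutes at 37 degrees C. DiscoveRx reagent added for 30–60 minutes at room temperature; luminescence read, quantitative HTS format.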
D1 potentiator: potentiators of human D1 dopamine receptor; 360,000 compounds, 0.036% hits; potentiation, % at 10 µM; HEK293 TREx D1 cells, calcium flux, dopamine EC20 potentiation; P21728; in the data active means potentiation above about 30%; further: 0% is about no effect
D1 antagonist: blocks dopamine activation of the human D1 receptor; P21728; HEK293 TREx D1 cells, calcium flux, dopamine EC80; active compounds read low; activity change, negative = inhibition, % at 10 µM; 360,000 compounds, 3.2% hits; in the data active means activity change below about -30%; further: on the % scale 0 is the no-effect control and ±100 the full control effect
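Tetracycline-induced HEK293 Trex D1 cells, force-coupled to calcium, dye-loaded; compounds added and read 180 s, then EC80 dopamine added and calcium flux tracked kinetically another 180 s.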
DRD3 agonist: activates the human D3 dopamine receptor. max activation, %. D3R DiscoveRx beta-arrestin cells, luminescence, 90 min. AID 652048. 410,000 compounds, 0.58% hits; in the data active means max activation above about 30%; further: 0% is about no effect
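Agonist mode: compounds and dopamine controls were applied to plated cells for 90 min at 37 degrees C after an overnight attachment at 1500 cells/well. Luminescent read-out followed 30 - 60 minutes at room temperature with DiscoveRx detection reagent.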
Active calls of the source: *. Rows were chosen to be rich in hits. Some 6.1% of all compounds tested hit in one or more screens of this group.

How did O=C1CN=C(c2ccccc2Cl)c2cc(Cl)ccc2N1Cc1cccc(Cl)c1 do in these assays?
D1 ag: 7; D1 potentiator: -5; D1 antagonist: -24; DRD3 agonist: -7

How did CC(C)(C)OC(=O)c1ncn2c1[C@@H]1CCCN1C(=O)c1c(Br)cccc1-2 do in these assays?
DRD3 agonist: 0

Results for CCCC12CN3CC(C)(CN(C1)C3c1c(C)[nH]c(=O)[nH]c1=O)C2=O (stereo not drawn) ?
D1 ag: -1; D1 potentiator: 0; D1 antagonist: -7; DRD3 agonist: 3

How did COc1cc(/C=C2\C(=O)NC(=O)N(c3ccccc3)C2=O)c([N+](=O)[O-])cc1OC do in these assays?
D1 ag: 1; D3 antag: 9; D1 potentiator: -4; D1 antagonist: -56*; DRD3 agonist: -2

How did COc1ccccc1N1CCN(CCc2ccccc2)CC1 do in these assays?
D1 ag: 3; D3 antag: -104*; D1 potentiator: -7; D1 antagonist: -47*; DRD3 agonist: -1

How did O=C(Nc1ccc(Cl)cc1C(=O)c1ccccc1Cl)c1ccco1 do in these assays?
D1 ag: 2; D3 antag: -16; D1 potentiator: -7; D1 antagonist: -39*; DRD3 agonist: -12

Results for O=c1[nH]c(=O)n(-c2ccccc2)c(O)c1/C=C/C=Nc1ccccc1 ?
D1 ag: 21; D3 antag: 11; D1 potentiator: -3; D1 antagonist: -3; DRD3 agonist: 5

What do the screens show for `Cc1[nH]c2ccccc2c1C(=O)CN1CC=C(c2ccccc2)CC1`?
D1 ag: 7; D3 antag: inconclusive; D1 potentiator: -4; D1 antagonist: -23; DRD3 agonist: 1

How did Cc1ccc2nc(-c3ccc(CN4CCC(n5c(=O)[nH]c6ccccc65)CC4)cc3)c(-c3ccccc3)nc2c1 do in these assays?
D3 antag: -28; DRD3 agonist: -13

Results for CCN(CC)C(=O)N[C@H]1C[C@@H]2c3cccc4[nH]cc(c34)C[C@H]2N(C)C1 ?
D1 ag: 2; D3 antag: -4; D1 potentiator: -6; D1 antagonist: -89*; DRD3 agonist: 79*

Results for O=C(/C=C/c1c[nH]c2ccccc12)c1c(O)n(CCc2ccccc2)c(=O)[nH]c1=O ?
D1 ag: 383*; D3 antag: -6; D1 potentiator: 39*; D1 antagonist: 51; DRD3 agonist: 3

What do the screens show for `CN1CC=C(/C=C/c2ccc(-c3ccccc3)cc2)CC1`?
D1 ag: 24; D3 antag: -23; D1 potentiator: 1; D1 antagonist: -40*; DRD3 agonist: -5

Results for CC(C)=CCN1CC[C@@]2(C)c3cc(O)ccc3CC1C2C (stereo partly drawn) ?
D3 antag: inconclusive; DRD3 agonist: -78

What do the screens show for `Cc1onc(-c2c(Cl)cccc2Cl)c1C(=O)Nc1ccc2c(C(F)(F)F)cc(=O)oc2c1`?
D1 ag: 4; D3 antag: 5; D1 potentiator: 0; D1 antagonist: -30*; DRD3 agonist: 7

What do the screens show for `CCCC(=O)Nc1ccc(N2CCN(CC)CC2)c(Cl)c1`?
D1 ag: 2; D3 antag: 2; D1 potentiator: -12; D1 antagonist: -41*; DRD3 agonist: -5

How did COc1cc(/C=C2\C(=O)NC(=O)N(c3ccccc3)C2=O)cc(OC)c1O do in these assays?
D1 ag: 1; D3 antag: 20; D1 potentiator: -7; D1 antagonist: -4; DRD3 agonist: -5

Results for Cc1ccccc1-n1c(/C=C/c2ccc(N(C)C)cc2)nc2ccccc2c1=O ?
D1 ag: 197*; D1 potentiator: 60*; D1 antagonist: 10; DRD3 agonist: 2

What do the screens show for `CN(C(=O)c1ccco1)C1(c2ccccc2Cl)CCCCC1=O` (stereo not drawn)?
D1 ag: 5; D3 antag: -53*; D1 potentiator: 0; D1 antagonist: -1; DRD3 agonist: -12

Results for CCC(=O)OC1(Cc2ccc(CC)cc2)CC(C)N(C)CC1C (stereo not drawn) ?
D1 ag: 3; D3 antag: -56*; D1 potentiator: 1; D1 antagonist: 7; DRD3 agonist: -45

What do the screens show for `CC(C)(C)n1nnnc1C(CCc1ccccc1)N1CCC2(CC1)C(=O)NCN2c1ccccc1` (stereo not drawn)?
D3 antag: -68*; DRD3 agonist: -15

What do the screens show for `CC(=Nc1c(C)n(C)n(-c2ccccc2)c1=O)c1c(O)n(Cc2ccccc2)c(=O)[nH]c1=O`?
D1 ag: 0; D3 antag: -51*; D1 potentiator: 0; D1 antagonist: 6; DRD3 agonist: -13

Results for COc1ccc(-c2nc(CN3C(=O)CN=C(c4ccccc4Cl)c4cc(Cl)ccc43)c(C)o2)cc1OC ?
D1 ag: 1; D1 potentiator: 1; D1 antagonist: 10; DRD3 agonist: 9

What do the screens show for `Cc1cc(OCC(=O)N2CCN(CCc3ccccn3)CC2)cc(C)c1Cl`?
D1 ag: 0; D1 potentiator: -1; D1 antagonist: 8; DRD3 agonist: 7

How did CSc1ncc(C(=O)Nc2ccc(Cl)cc2C(=O)c2ccccc2)c(C)n1 do in these assays?
D1 ag: -1; D1 potentiator: 1; D1 antagonist: -3; DRD3 agonist: 5

Results for O=C(Nc1ccccc1C(F)(F)F)c1cccn(Cc2ccccc2)c1=O ?
D1 ag: 3; D1 potentiator: 0; DRD3 agonist: -1

How did c1cc2c(c(N3CCNCC3)c1)OCCO2 do in these assays?
DRD3 agonist: -24

What do the screens show for `CC(C)Oc1ccc(CC2(CCc3ccncc3)C(=O)NC(=O)NC2=O)cc1`?
D1 ag: 3; D3 antag: 2; D1 potentiator: -2; D1 antagonist: -16; DRD3 agonist: 33*

What do the screens show for `O=C(Nc1ccc(Cl)cc1C(=O)c1ccccc1)c1ccccc1Br`?
D1 ag: 6; D1 potentiator: 1; D1 antagonist: 10; DRD3 agonist: 1

What do the screens show for `CCOc1ccc(-n2c(O)c(/C=C3\C=Nc4ccccc43)c(=O)[nH]c2=O)cc1`?
D1 ag: 32*; D3 antag: 3; D1 potentiator: 2; D1 antagonist: -5; DRD3 agonist: -6

How did CCN(CC)c1ccc(/C=N/c2sc3c(c2C#N)C2CCN3CC2)c(O)c1 do in these assays?
D1 ag: 247*; D3 antag: -3; D1 potentiator: -2; D1 antagonist: 4; DRD3 agonist: -3

Results for COc1ccccc1N1CCNCC1 ?
D1 ag: 3; D3 antag: -17; D1 potentiator: -8; D1 antagonist: -10; DRD3 agonist: -11

Results for CC(=O)N1CCN(CC(=O)Nc2ccc(C#N)c(Cl)c2)CC1 ?
D1 ag: 2; D3 antag: 15; D1 potentiator: -4; D1 antagonist: -9; DRD3 agonist: 3

Results for O=C(c1ccc2c(c1)N(Cc1ccc(F)cc1Cl)C(=O)c1ccccc1S2)N1CCC2(CC1)OCCO2 ?
D1 ag: -1; D1 potentiator: -1; D1 antagonist: -6; DRD3 agonist: 6

What do the screens show for `O=[As](O)(O)c1ccc(N=Nc2ccc(O)cc2)cc1`?
D1 ag: 1; D3 antag: -99*; D1 potentiator: -8; D1 antagonist: 10; DRD3 agonist: -13
